Measured values reported in the supplement of paper PMC4022240.
± gives the standard deviation.

How the values were obtained:
Assay in all cases: peptide microarray binding signal (635 nm), min-max normalized on array (fraction of array maximum); higher = stronger binding
[1] = biological target: T1, HaloTag-ATRX ADD domain (163-292)
T1 chain: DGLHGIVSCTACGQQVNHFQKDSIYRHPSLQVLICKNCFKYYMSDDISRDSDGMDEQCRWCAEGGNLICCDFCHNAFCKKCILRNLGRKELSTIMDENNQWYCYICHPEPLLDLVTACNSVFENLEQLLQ
Procedure, shortened: (§1)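 Arrays carried histone 13-mer peptide–cellulose conjugates printed in triplicate on nitrocellulose alongside a Cy3 tracer. After overnight blocking at 4°C, they were incubated for 1 h at 4°C with biotin-labelled HaloTag reader fusions (10 nM to 1 μM) plus streptavidin-Alexa Fluor 647, or with rabbit histone antibodies (1:10,000 to 1:2,000) plus anti-rabbit Alexa 647. Scanning on an Axon GenePix 4000B used 635 nm for signal and 532 nm for misprints. The binding signal reported is each triplicate's mean spot intensity after per-library min-max scaling.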

[2] = biological target: HaloTag-ING2 PHD (mouse Ing2 200-280)
Procedure, shortened: as §1

[3] = biological target: anti-H3K4me3 antibody ab8580
Procedure, shortened: as §1

[4] = biological target: anti-H3K9me3 antibody ab8898
Procedure, shortened: as §1

[5] = peptide region: H3 73-85, peptide modifications: H3K79ac, binder concentration: 1:2,000 dilution
[6] = peptide region: H3 73-85, peptide modifications: H3K79ac, binder concentration: 1:10,000 dilution
[7] = peptide region: H3 50-62, peptide modifications: H3T58ph, binder concentration: 1:2,000 dilution
[8] = peptide region: H3 50-62, peptide modifications: H3T58ph, binder concentration: 1:10,000 dilution
[9] = peptide region: H3 73-85, peptide modifications: H3K79ac H3T80ph, binder concentration: 1:2,000 dilution
[10] = peptide region: H3 73-85, peptide modifications: H3K79ac H3T80ph, binder concentration: 1:10,000 dilution
[11] = peptide region: H3 50-62, peptide modifications: H3K56me3 H3S57ph, binder concentration: 1:2,000 dilution
[12] = peptide region: H3 50-62, peptide modifications: H3K56me3 H3S57ph, binder concentration: 1:10,000 dilution
[13] = peptide region: H3 50-62, peptide modifications: H3K56me2, binder concentration: 1:2,000 dilution
[14] = peptide region: H3 50-62, peptide modifications: H3K56me2, binder concentration: 1:10,000 dilution
[15] = peptide region: H3 50-62, peptide modifications: H3K56me3 H3T58ph, binder concentration: 1:2,000 dilution
[16] = peptide region: H3 50-62, peptide modifications: H3K56me3 H3T58ph, binder concentration: 1:10,000 dilution
[17] = peptide region: H3 50-62, peptide modifications: H3K56me3, binder concentration: 1:2,000 dilution
[18] = peptide region: H3 50-62, peptide modifications: H3K56me3, binder concentration: 1:10,000 dilution
[19] = peptide region: H3 50-62, binder concentration: 1:2,000 dilution
[20] = peptide region: H3 50-62, binder concentration: 1:10,000 dilution
[21] = peptide region: H3 73-85, peptide modifications: H3K79me1 H3T80ph, binder concentration: 1:2,000 dilution
[22] = peptide region: H3 73-85, peptide modifications: H3K79me1 H3T80ph, binder concentration: 1:10,000 dilution
[23] = peptide region: H3 50-62, peptide modifications: H3K56ac H3S57ph, binder concentration: 1:2,000 dilution
[24] = peptide region: H3 50-62, peptide modifications: H3K56ac H3S57ph, binder concentration: 1:10,000 dilution

B1: H3 73-85 E I A Q D F Kac T D L R F Q (peptide)
chain: EIAQDFKTDLRFQ
[1]; peptide region: H3 73-85, peptide modifications: H3K79ac, binder concentration: 50 nM
  peptide microarray binding signal: 0.003981 ± 1.6e-05
[1]; peptide region: H3 73-85, peptide modifications: H3K79ac, binder concentration: 500 nM
  peptide microarray binding signal: 0.0121 ± 0.0025
[2]; peptide region: H3 73-85, peptide modifications: H3K79ac, binder concentration: 10 nM
  peptide microarray binding signal: 0.00537 ± 0.00042
[2]; peptide region: H3 73-85, peptide modifications: H3K79ac, binder concentration: 100 nM
  peptide microarray binding signal: 0.00298 ± 0.00043
[3]; [5]
  peptide microarray binding signal: 0.00166 ± 0.00016
[3]; [6]
  peptide microarray binding signal: 0.00428 ± 0.00088
[4]; [5]
  peptide microarray binding signal: 0.0114 ± 0.0038
[4]; [6]
  peptide microarray binding signal: 0.0106 ± 0.0027

B2: H3 50-62 E I R R Y Q K S Tph E L L I (peptide)
chain: EIRRYQKSTELLI
[1]; peptide region: H3 50-62, peptide modifications: H3T58ph, binder concentration: 50 nM
  peptide microarray binding signal: 0.000784 ± 1.1e-05
[1]; peptide region: H3 50-62, peptide modifications: H3T58ph, binder concentration: 500 nM
  peptide microarray binding signal: 0.00119 ± 3e-05
[2]; peptide region: H3 50-62, peptide modifications: H3T58ph, binder concentration: 10 nM
  peptide microarray binding signal: 0.00209 ± 3.2e-05
[2]; peptide region: H3 50-62, peptide modifications: H3T58ph, binder concentration: 100 nM
  peptide microarray binding signal: 0.000425 ± 4.9e-06
[3]; [7]
  peptide microarray binding signal: 0.000151 ± 3.3e-06
[3]; [8]
  peptide microarray binding signal: 0.000114 ± 1.3e-06
[4]; [7]
  peptide microarray binding signal: 0.0006041 ± 5.5e-06
[4]; [8]
  peptide microarray binding signal: 0.000519 ± 5.6e-06

B3: H3 73-85 E I A Q D F Kac Tph D L R F Q (peptide)
chain: EIAQDFKTDLRFQ
[1]; peptide region: H3 73-85, peptide modifications: H3K79ac H3T80ph, binder concentration: 50 nM
  peptide microarray binding signal: 0.000721 ± 1.1e-05
[1]; peptide region: H3 73-85, peptide modifications: H3K79ac H3T80ph, binder concentration: 500 nM
  peptide microarray binding signal: 0.00171 ± 4.6e-05
[2]; peptide region: H3 73-85, peptide modifications: H3K79ac H3T80ph, binder concentration: 10 nM
  peptide microarray binding signal: 0.00221 ± 4.4e-05
[2]; peptide region: H3 73-85, peptide modifications: H3K79ac H3T80ph, binder concentration: 100 nM
  peptide microarray binding signal: 0.000638 ± 7.1e-06
[3]; [9]
  peptide microarray binding signal: 0.000491 ± 2.4e-05
[3]; [10]
  peptide microarray binding signal: 0.000628 ± 1.8e-05
[4]; [9]
  peptide microarray binding signal: 0.000951 ± 3.6e-05
[4]; [10]
  peptide microarray binding signal: 0.000865 ± 1.8e-05

B4: H3 50-62 E I R R Y Q Kme3 Sph T E L L I (peptide)
chain: EIRRYQKSTELLI
[1]; peptide region: H3 50-62, peptide modifications: H3K56me3 H3S57ph, binder concentration: 50 nM
  peptide microarray binding signal: 0.00122 ± 2.2e-05
[1]; peptide region: H3 50-62, peptide modifications: H3K56me3 H3S57ph, binder concentration: 500 nM
  peptide microarray binding signal: 0.00224 ± 0.0003
[2]; peptide region: H3 50-62, peptide modifications: H3K56me3 H3S57ph, binder concentration: 10 nM
  peptide microarray binding signal: 0.00251 ± 0.0001
[2]; peptide region: H3 50-62, peptide modifications: H3K56me3 H3S57ph, binder concentration: 100 nM
  peptide microarray binding signal: 0.00142 ± 0.00012
[3]; [11]
  peptide microarray binding signal: 0.00238 ± 0.00081
[3]; [12]
  peptide microarray binding signal: 0.00177 ± 5e-05
[4]; [11]
  peptide microarray binding signal: 0.0141 ± 0.011
[4]; [12]
  peptide microarray binding signal: 0.0094 ± 0.0038

B5: H3 50-62 E I R R Y Q Kme2 S T E L L I (peptide)
chain: EIRRYQKSTELLI
[1]; peptide region: H3 50-62, peptide modifications: H3K56me2, binder concentration: 50 nM
  peptide microarray binding signal: 0.01 ± 0.00043
[1]; peptide region: H3 50-62, peptide modifications: H3K56me2, binder concentration: 500 nM
  peptide microarray binding signal: 0.0165 ± 0.0014
[2]; peptide region: H3 50-62, peptide modifications: H3K56me2, binder concentration: 10 nM
  peptide microarray binding signal: 0.0135 ± 0.0033
[2]; peptide region: H3 50-62, peptide modifications: H3K56me2, binder concentration: 100 nM
  peptide microarray binding signal: 0.00624 ± 0.00068
[3]; [13]
  peptide microarray binding signal: 0.000868 ± 0.00013
[3]; [14]
  peptide microarray binding signal: 0.00171 ± 8.6e-05
[4]; [13]
  peptide microarray binding signal: 0.00953 ± 0.00056
[4]; [14]
  peptide microarray binding signal: 0.00323 ± 0.0002

B6: H3 50-62 E I R R Y Q Kme3 S Tph E L L I (peptide)
chain: EIRRYQKSTELLI
[1]; peptide region: H3 50-62, peptide modifications: H3K56me3 H3T58ph, binder concentration: 50 nM
  peptide microarray binding signal: 0.0015 ± 4e-05
[1]; peptide region: H3 50-62, peptide modifications: H3K56me3 H3T58ph, binder concentration: 500 nM
  peptide microarray binding signal: 0.00129 ± 3.6e-05
[2]; peptide region: H3 50-62, peptide modifications: H3K56me3 H3T58ph, binder concentration: 10 nM
  peptide microarray binding signal: 0.00281 ± 8.3e-05
[2]; peptide region: H3 50-62, peptide modifications: H3K56me3 H3T58ph, binder concentration: 100 nM
  peptide microarray binding signal: 0.0017 ± 4.6e-05
[3]; [15]
  peptide microarray binding signal: 0.00109 ± 3.3e-05
[3]; [16]
  peptide microarray binding signal: 0.000799 ± 2.2e-05
[4]; [15]
  peptide microarray binding signal: 0.00261 ± 0.0003
[4]; [16]
  peptide microarray binding signal: 0.001211 ± 1.2e-05

B7: H3 50-62 E I R R Y Q Kme3 S T E L L I (peptide)
chain: EIRRYQKSTELLI
[1]; peptide region: H3 50-62, peptide modifications: H3K56me3, binder concentration: 50 nM
  peptide microarray binding signal: 0.00232 ± 0.0002
[1]; peptide region: H3 50-62, peptide modifications: H3K56me3, binder concentration: 500 nM
  peptide microarray binding signal: 0.0019 ± 6e-05
[2]; peptide region: H3 50-62, peptide modifications: H3K56me3, binder concentration: 10 nM
  peptide microarray binding signal: 0.00233 ± 2.7e-05
[2]; peptide region: H3 50-62, peptide modifications: H3K56me3, binder concentration: 100 nM
  peptide microarray binding signal: 0.002268 ± 2.2e-05
[3]; [17]
  peptide microarray binding signal: 0.00259 ± 0.0002
[3]; [18]
  peptide microarray binding signal: 0.00108 ± 3.8e-05
[4]; [17]
  peptide microarray binding signal: 0.0209 ± 0.0092
[4]; [18]
  peptide microarray binding signal: 0.00986 ± 0.0031

B8: H3 50-62 E I R R Y Q K S T E L L I (peptide)
chain: EIRRYQKSTELLI
[1]; peptide region: H3 50-62, binder concentration: 50 nM
  peptide microarray binding signal: 0.00599 ± 0.00033
[1]; peptide region: H3 50-62, binder concentration: 500 nM
  peptide microarray binding signal: 0.0144 ± 0.00044
[2]; peptide region: H3 50-62, binder concentration: 10 nM
  peptide microarray binding signal: 0.00859 ± 0.00029
[2]; peptide region: H3 50-62, binder concentration: 100 nM
  peptide microarray binding signal: 0.00149 ± 5.6e-05
[3]; [19]
  peptide microarray binding signal: 0.00017 ± 3.2e-06
[3]; [20]
  peptide microarray binding signal: 0.00514 ± 0.0014
[4]; [19]
  peptide microarray binding signal: 0.00299 ± 0.00025
[4]; [20]
  peptide microarray binding signal: 0.00288 ± 7.4e-05

B9: H3 73-85 E I A Q D F Kme Tph D L R F Q (peptide)
chain: EIAQDFKTDLRFQ
[1]; peptide region: H3 73-85, peptide modifications: H3K79me1 H3T80ph, binder concentration: 50 nM
  peptide microarray binding signal: 0.001034 ± 5.2e-06
[1]; peptide region: H3 73-85, peptide modifications: H3K79me1 H3T80ph, binder concentration: 500 nM
  peptide microarray binding signal: 0.00181 ± 3.2e-05
[2]; peptide region: H3 73-85, peptide modifications: H3K79me1 H3T80ph, binder concentration: 10 nM
  peptide microarray binding signal: 0.00281 ± 8.7e-05
[2]; peptide region: H3 73-85, peptide modifications: H3K79me1 H3T80ph, binder concentration: 100 nM
  peptide microarray binding signal: 0.00135 ± 7.3e-05
[3]; [21]
  peptide microarray binding signal: 0.000283
[3]; [22]
  peptide microarray binding signal: 0.000342 ± 3.8e-06
[4]; [21]
  peptide microarray binding signal: 0.000921 ± 0.00013
[4]; [22]
  peptide microarray binding signal: 0.000634

B10: H3 50-62 E I R R Y Q Kac Sph T E L L I (peptide)
chain: EIRRYQKSTELLI
[1]; peptide region: H3 50-62, peptide modifications: H3K56ac H3S57ph, binder concentration: 50 nM
  peptide microarray binding signal: 0.00069 ± 9.4e-06
[1]; peptide region: H3 50-62, peptide modifications: H3K56ac H3S57ph, binder concentration: 500 nM
  peptide microarray binding signal: 0.00119 ± 4e-05
[2]; peptide region: H3 50-62, peptide modifications: H3K56ac H3S57ph, binder concentration: 10 nM
  peptide microarray binding signal: 0.00197 ± 4.2e-05
[2]; peptide region: H3 50-62, peptide modifications: H3K56ac H3S57ph, binder concentration: 100 nM
  peptide microarray binding signal: 0.000567 ± 6.4e-06
[3]; [23]
  peptide microarray binding signal: 5.66e-05
[3]; [24]
  peptide microarray binding signal: 0.000399 ± 2.6e-05
[4]; [23]
  peptide microarray binding signal: 0.000861 ± 5.4e-05
[4]; [24]
  peptide microarray binding signal: 0.000577 ± 6.2e-06
